# Source: PubChem BioAssay (NCATS)
# Results filed as inconclusive are left out. Where a call stands in place of a potency, no number is given. Unmarked numbers belong to inactive results. Active and inactive are the calls of the source. Calls follow the shape of the dose curve; as a rule, active = well fitted inhibition curve with a large enough effect; inconclusive = small, poorly fitted or top-dose-only effect; inactive = flat fitted curve, though single readings scatter.
# Experiment: P-glycoprotein substrates identified in KB-8-5-11 adenocarcinoma cell line, qHTS therapeutic library screen (AID 1346987); also: nearly all actives have a fitted effect of over 65% in size; as to activity change, negative = cytotoxicity: series mostly up to about 44 µM
# How it was run: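 KB-8-5-11: colchicine-selected sub-line of KB-3-1 over-expressing P-gp; assay medium lacked colchicine. 72 h drug exposure at 37 degree C, CellTiter-Glo.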
SMILES,Potency,"activity change, negative = cytotoxicity"
CC1=CCC(C(C)(C)O)CC1 (configuration not stated),inactive,
CC(C)C1(O[C@@H]2O[C@H](CO)[C@@H](O)[C@H](O)[C@H]2O)CC=C(CO)CC1 (some centres not stated),inactive,
C1CCN2CC3C[C@@H](CN4CCCC[C@@H]34)[C@H]2C1,inactive,
O=C(NN1CCCCC1)c1nn(-c2ccc(Cl)cc2Cl)c(-c2ccc(C#Cc3ccc(C(F)(F)F)cc3)s2)c1CNS(=O)(=O)N1CCCC1,inactive,
C=CCc1ccc(O[C@@H]2O[C@H](CO[C@@H]3O[C@H](CO)[C@@H](O)[C@H](O)[C@H]3O)[C@@H](O)[C@H](O)[C@H]2O)c(O)c1,inactive,
CC(C)=CCC/C(C)=C/CC/C(C)=C/CC[C@]1(C)CCc2cc(O)cc(C)c2O1,inactive,
CC(=O)OCC(=O)[C@@]12OC3(CCCC3)O[C@@H]1C[C@H]1[C@@H]3CCC4=CC(=O)C=C[C@]4(C)[C@@]3(F)[C@@H](O)C[C@@]12C,inactive,
C=CC1(C)CC2=CCC3C(C)(C(=O)O)CCCC3(C)C2CC1OC(C)=O (configuration not stated),inactive,
CC(C)[C@H]1CCC(CO)=C[C@@H]1/C=C(\CO)C(=O)O,inactive,
CC1(C)CCC(C)(C)c2cc3c(cc21)Sc1ccccc1N=C3c1ccc(C(=O)O)cc1,inactive,
CC1=C2[C@@H]([C@H](C)CC[C@H]2/C=C(\C)C(=O)O)[C@H](O)C1,inactive,
COC(=O)[C@@]1(C)CC[C@]2(C(=O)O[C@@H]3O[C@H](CO)[C@@H](O)[C@H](O)[C@H]3O)CC[C@]3(C)C(=CCC4[C@@]5(C)CC[C@H](O[C@@H]6O[C@H](C(=O)O)[C@@H](O)[C@H](O)[C@H]6O)C(C)(C)C5CC[C@]43C)[C@@H]2C1 (some centres not stated),,-9.96% [at 9.29 µM]
